# Assay results: PubChem BioAssay AID603 (National Center for Advancing Translational Sciences (NCATS), 2007)
# About 180 (0.25%) of roughly 71,000 compounds were called active. Shown is part of a subset that was picked to be rich in actives. Values without a mark were called inactive. Calls come from the whole dose curve; as a rule, active = well fitted curve in the direction sought with a large enough effect; inconclusive = small, poorly fitted or top-dose-only effect; inactive = flat fitted curve, though single readings scatter.
# System: DNA polymerase III holoenzyme (E. coli)
# Test: qHTS Assay for Inhibitors of DNA Polymerase III Holoenzyme System
# Settings: reconstituted DNA polymerase III holoenzyme replication, biochemical; series mostly up to 57.1 µM; activity change, negative = inhibition: at the top concentration
# Description: NIH Molecular Libraries Screening Centers Network [MLSCN]
# NIH Chemical Genomics Center [NCGC]
# Assay Provider: Charles McHenry, University of Colorado
# E. coli DNA polymerase III holoenzyme complex was assayed for DNA production by fluorescent detection of the double-stranded DNA product with PicoGreen dye. The holoenzyme complex was reconstituted from the following purified protein components: DNA Polymerase III, beta subunit processivity factor, SSB single-stranded DNA binding protein, and Primase. Single-stranded, circular M13Gori was used as a substrate with dNTPs and NTPs also supplied to the substrate reagent. Compounds from the NCGC collection were incubated with the holoenzyme mixture for 15 min at room temperature to allow binding to occur, and then the reaction was started by the addition of substrate. After 30 min incubation at room temperature, PicoGreen solution containing EDTA was added to stop the reaction and to visualize the double-stranded DNA produced. Reaction progress was measured in a ViewLux CCD imager in fluorescence intensity mode by using 480 nm excitation and 540 nm emission filter set.
# NCGC Assay Protocol Summary:
# Buffer. 50 mM Hepes-KOH, pH 7.5, 5 % Glycerol, 0.02% NP40, 30 mM potassium;
# glutamate, 1.5 mM Magnesium Acetate, 16 uM TCEP.
# Buffer in columns 3 and 4 as negative control (no enzyme).
# Substrate solution: 5 uM each dATP, dGTP, dCTP and TTP, 50 uM each GTP, CTP, UTP and 200 uM ATP, 1.4 nM M13gori (final concentrations).
# Enzyme: 154 nM SSB, 2 nM Primase, 1 nM Beta, 0.35 nM Pol III (final concentrations).
# PicoGreen/EDTA: 10 mM Tris-HCl, 10 mM EDTA, 5 uM PicoGreen (final concentrations).
# Control titration: ChemBridge 5805060 (from 10 mM, then 1:2, in duplicate) was pin-transferred to upper half of column 2.
# Three uL of holoenzyme mixture were dispensed to 1536-well Greiner black solid bottom plates. Compounds and controls (23 nL) were transferred via Kalypsys PinTool. The plates were incubated for 15 min at room temperature, and then 1 uL of substrate solution was added to start the reaction. After room temperature incubation for 35 minutes, 1 uL of PicoGreen solution was added to each well and the plates were read 480 nm excitation and 540 nm emission using ViewLux (Perkin-Elmer) High-throughput CCD imager and fluorescence protocol settings.
# Keywords: NIH Roadmap, MLSCN, MLI, MLSMR, qHTS, NCGC, DNA Polymerase III, DNAPol3, DNAPoly3, DNA replication targets
# % is set by controls: 0 for no effect and ±100 for the full control effect.
Compound,"activity change, negative = inhibition",Potency
CC(=O)O[C@]1(C(C)=O)CC[C@@H]2[C@@H]3C=C(C)C4=CC(=O)CC[C@@]4(C)[C@H]3CC[C@]21C,1% [at 25.6 µM],
O=C(NCCCCO)C(F)(F)C(F)(F)C(F)(F)C(=O)NCCCCO,-1.7%,
COc1ccc(OCC(=O)N2CCN(C(=O)c3cccs3)CC2)cc1,-3.6%,
O=C(CSc1nnc(-c2ccncc2)n1C1CCCCC1)Nc1ccccc1,-3%,
Cc1cc(C)cc(N(CC(=O)NCC2CCCO2)S(=O)(=O)c2c(C)noc2C)c1 (stereo unspecified),1.2%,
C[C@@H]1O[C@@H](O[C@@H]2[C@@H](O)[C@H](OCCc3ccc(O)c(O)c3)O[C@H](CO[C@@H]3O[C@H](CO)[C@@H](O)[C@H](O)[C@H]3O)[C@H]2OC(=O)/C=C/c2ccc(O)c(O)c2)[C@H](O)[C@H](O)[C@H]1O,4.8%,
O=C(Nc1c2c(nn1-c1ccc(F)cc1)CS(=O)C2)C12CC3CC(CC(C3)C1)C2 (stereo unspecified),-4%,
CN(C)CCCn1c2ccccc2c2cnccc21,-9.9% [at 11.4 µM],
COc1ccccc1N1CCN(C(=O)Cn2nnc(-c3cccs3)n2)CC1,-2.6%,
O=C1c2ccccc2C(=O)N1CCCSc1ccccc1,-7.1% [at 11.4 µM],
CCOC(=O)c1sc(N(Cc2ccccc2)C(=O)CN2C(=O)CN(C)C2=O)nc1C,5.4%,
O=C1CC(c2ccccc2)C(=O)N1c1cccc(O)c1 (stereo unspecified),-3.8%,
Cc1cccc(N2CCN(C(=O)c3cc4c(=O)[nH]c5ccccc5c4n3C)CC2)c1C,-6.2%,
CC(C)Cc1ccc(S(=O)(=O)N2CCN(C(=O)c3ccco3)CC2)cc1,0.3%,
CCOC(=O)N1CCN(C(=O)COc2ccc(Br)cc2)CC1,0.2% [at 11.4 µM],
CCNC(=S)NCC,9.5%,
O=c1[nH]c(=O)c2nc3ccccc3nc2[nH]1,-12.6%,
O=C(NCc1ccccn1)c1cc2ccccc2oc1=O,-6.4%,
COc1cccc(NC(=O)Cn2cnc3sc(C)c(S(=O)(=O)N4CCN(C)CC4)c3c2=O)c1,-5.3%,
N#C/C=C1\Sc2ccccc2C(=O)N1CC(=O)N1CCN(S(=O)(=O)c2ccccc2)CC1,8.5%,
COc1ccc(C(=O)OCC(=O)c2ccc(C)c(S(=O)(=O)N3CCOCC3)c2)cc1OC,-0.2%,
COC(=O)[C@@]1(Cc2ccc(F)cc2)[C@H]2c3cc(C(=O)N4CCCC4)n(Cc4ccc(OC(F)(F)F)cc4)c3C[C@H]2CN1C(=O)c1ccccc1,-9.3%,
CC1CCN(c2oc(-c3ccccc3F)nc2C#N)CC1,-5.5%,
CC(C)NC(=O)N1CCCC2(CCN(C(=O)c3cccn3C)CC2)C1,8.1%,
Cc1ccc(N2C(=O)c3oc4ccccc4c(=O)c3C2c2cccnc2)nc1 (stereo unspecified),-4.1%,
COc1ccc2[nH]cc(CCNc3cc(-c4ccccc4CN(C)C)ncn3)c2c1,-2.7%,

Compound,"activity change, negative = inhibition",Potency
c1ccc2c(Nc3ccncc3)nc(-c3ccoc3)nc2c1,-6.1%,
COc1cccc(Cn2c(=O)c(-c3cc(F)cc(F)c3)nc3cnc(OC)nc32)c1,-8.3%,
CCN(CC)S(=O)(=O)c1ccc(NC(=O)CN(c2cccc(F)c2)S(C)(=O)=O)cc1,-3.6%,
NS(=O)(=O)c1cc(C(=O)O)c(Cl)c([N+](=O)[O-])c1Cl,-10.9% [at 11.4 µM],
Cc1cc(Nc2ccc(Br)cc2F)n2ncnc2n1,-4.2%,
C/C=C/C=C/C(=O)O,-6.6%,
CCOc1cc(-c2nc3cc(C)ccn3c2NCC2CCCO2)ccc1O (stereo unspecified),-6.1%,
O=C1N(Cc2ccc3c(c2)OCO3)c2ccccc2C1(O)c1c[nH]c2ccccc12 (stereo unspecified),5.2%,
COc1ccc(CNc2ncnc3ccc(-c4cccnc4)cc23)c(OC)c1,17.7%,
CC1Cc2nc(SCC(=O)Nc3ccccc3F)n(C)c(=O)c2S1 (stereo unspecified),-4.2%,
N#CC1=C(N)Oc2cc(O)ccc2C1C1CCCCC1 (stereo unspecified),-6.4%,
CCCCNC(=O)CSc1nnc(-c2ccco2)n1C,8.1%,
O=S(=O)(Nc1nccs1)c1ccc2c(c1)OCCO2,7.6%,
Cc1cccn2c(=O)c3cc(C(=O)NCc4ccccn4)n(C)c3nc12,-3.4%,
Cc1cn(C2C=CC(CO)O2)c(=O)[nH]c1=O (stereo unspecified),inactive,
CC(=O)Oc1cccc(N2C(=O)C3CC=C(Cl)CC3C2=O)c1 (stereo unspecified),-1.3%,
COc1ccc(N2C(=O)c3cccc4cccc(c34)C2=O)nn1,-4.7%,
CC1=C2C(=O)OC(c3ccoc3)C2(C)CCC1 (stereo unspecified),-5%,
COC(=O)C1=C(C)N(C)C(C)=C(C(=O)OC)C1c1cccc(Br)c1,2.8%,
COC(=O)C1(C)C=CCN1C(=O)c1ccccc1 (stereo unspecified),-2.1%,
O=C(O)c1ccc(C(=O)c2ccccc2C(=O)O)cc1C(=O)O,,3.98 µM (active)
Cc1c(NC(=O)C(C)OC(=O)c2cc3c4ccccc4n(C)c3s2)c(=O)n(-c2ccccc2)n1C (stereo unspecified),inactive,
COC(=O)[C@@]1(Cc2ccc(F)cc2)[C@H]2c3cc(C(=O)N4CCCC4)n(C[C@H](O)CO)c3C[C@H]2CN1C(=O)c1ccccc1,0.9%,
O=C(Nc1c(-c2ccccc2)nc2c(Br)cc(Br)cn12)c1ccco1,-2%,
Cn1c(C(=O)NCCc2ccsc2)cc2c(=O)n(C)c3ccccc3c21,-10%,
